# Hits are enriched below; roughly 7.8% of the tested compounds scored in any of these assays.
# HCMV inh = human cytomegalovirus inhibition; 410,000 tested, 4.5% active; HFF cells, HCMV-luciferase reporter, 72 h; hits give low values; AID 1259415; activity change, negative = inhibition, % at 57.5 µM; in the data active = activity change below about -60%; inconclusive = no clear call, values can overlap the other calls; inactive = above about -39%
#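 Human foreskin fibroblasts infected with luciferase-reporter HCMV at MOI 1 PFU/cell, compounds at two doses. Luciferase measured 72 h post infection; normalized to buffer-only basal and Salinomycin (10uM) controls.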
# Marburg entry inh = Marburg virus entry inhibition; Marburg virus pseudotyped entry inhibition, cell reporter; Potency, µM (series often up to 37.8 µM), actives largely listed as inhibitors; 300,000 tested, 1.8% active; calls by dose curve; tested in HEK293 cells
# LASV entry inh = inhibitors of Lassa virus binding or cell entry. 300,000 tested, 1.2% active. Lassa virus pseudotype entry inhibition, cell reporter. Potency, µM (series often up to 37.9 µM), most hits filed as inhibitors. AID 540256; calls by dose curve; tested in HEK293 cells; note: nearly all actives have a fitted effect of over 50% in size
# VACV Venus inh = vaccinia inhibition (Venus reporter); Vaccinia virus Venus reporter expression, fluorescence; Potency, µM (series often up to 36.5 µM), usual class: inhibitors; 330,000 tested, 0.46% active; AID 720580; calls by dose curve; tested in A549 cells; note: nearly all actives have a fitted effect of over 30% in size
# HCV inhibitor = blocks hepatitis C virus | 340,000 tested, 3.4% active | Huh7.5.1 HCVcc-Cre infection, luciferase reporter, 44 h | AID 651820 | Potency, µM (top dose mostly 41.8 µM), actives largely listed as inhibitors; active = well fitted inhibition curve with a large enough effect; inconclusive = small, poorly fitted or top-dose-only effect, or another doubt; inactive = no such curve, though single readings can be large or run the other way
#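 Luciferase read-out (15 sec integration) after a 15 min room-temperature substrate step quantifies HCVcc-Cre infection. Cells, 1,000 per well, had compound added 4 h post-plating, then virus at ~0.5 moi, and were cultured 44 h.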
# VACV mCherry inh = inhibitors of vaccinia virus infection (mCherry reporter signal); 310,000 tested, 0.63% active; Potency, µM (series often up to 36.5 µM), hits mostly inhibitors; Vaccinia virus mCherry reporter infection, fluorescence; AID 720579; calls by dose curve; tested in A549 cells; note: nearly all actives have a fitted effect of over 35% in size
# Hits are given with their value; – = inactive; ? = inconclusive; · = no result shown; + = active, no number; [ ] = another dose, or the depositor's remark.
SMILES,HCMV inh,Marburg entry inh,LASV entry inh,VACV Venus inh,HCV inhibitor,VACV mCherry inh
COc1ccc(-c2cc3c(c4c2ccn4C)C2CCC3C2)cc1OC (stereo not given),-60,?,·,–,·,–
Fc1ccc(N2CCN(Cc3ccc4c(c3)CN(Cc3cccn3-c3ncccn3)CCO4)CC2)cc1,·,·,·,–,·,–
O=C(c1cc(F)ccc1F)C1CCCN(Cc2cccn2-c2ccccn2)C1 (stereo not given),–,·,·,·,–,·
O=S(=O)(c1ccccc1)N1CCC(O)(CSc2ccc(Cl)cc2)CC1,–,?,?,–,3.5µM,–
COc1ccc(OC)c(C(=O)NC2CC(C)(C)Cc3c2cnn3-c2ccccc2)c1 (stereo not given),-77,·,·,·,13µM,·
Cc1nc2nc(NC(=O)c3ccccc3F)[nH]n2c(=O)c1Cl,–,–,?,–,·,–
COc1ccc(OC)c(CN2CCN(C(=O)c3cc(S(=O)(=O)Nc4ccccc4OC)ccc3C)CC2)c1,–,?,?,–,14.1µM,–
CCN(CCCCCN(C)C)Cc1cc2ccccc2o1,–,10µM,?,–,?,–
CCCN1C/C(=C/c2ccc3c(c2)OCO3)C(=O)/C(=C/c2ccc3c(c2)OCO3)C1,–,?,?,?,?,?
CN(c1ccccc1)S(=O)(=O)c1ccc(C(=O)Nc2nnc(-c3ccco3)o2)cc1,-95,?,–,–,?,?
COc1ccc(-c2cc(C(=O)Nc3ccc(C(N)=O)cc3)c3ccccc3n2)cc1OC,-91.5,?,–,–,?,–
CC(C)OC(=O)c1ccc(N2CCN(c3ccccc3F)CC2)nc1,–,·,·,·,11.2µM,·
COc1ccc(N/C(C)=C2/C(=O)C(=O)N(CCO)C2c2ccc(Br)cc2)cc1 (stereo not given),-96,–,–,·,–,·
CCCC(=O)N1CCN(c2ccc(NC(=O)c3cc4ccccc4o3)cc2Cl)CC1,-103,?,16µM,10µM,2.2µM,·
COc1ccccc1COCC(O)CN1CCN(S(=O)(=O)c2cccc(F)c2)CC1 (stereo not given),–,·,·,·,–,·
CCc1ccc(NC(=O)Cn2cnc3sc(C)c(S(=O)(=O)N4CCN(c5ccccc5OC)CC4)c3c2=O)cc1,–,?,–,–,·,–
CN(C)C=NC(=O)c1cc(C(=O)c2ccc(Cl)cc2)c[nH]1,-63,–,–,–,?,–
COC(=O)CNC(=O)c1cnn(-c2ncc3c(n2)-c2ccccc2CCC3)c1C1CC1,·,·,·,–,·,–
O=C(Nc1ccccc1C(=O)OCc1cc(=O)n2ccsc2n1)c1cccc(F)c1,–,·,–,–,·,–
C=Cc1ccc(Cn2c(C(=O)O)c(CNCc3cccs3)c3ccc(C)cc32)cc1,–,·,?,–,·,–
Nc1nonc1-n1nnc(C(=O)N/N=C/c2ccc(F)cc2)c1-c1cccs1,+,–,–,–,–,–
COc1ccc(OC)c(-c2cc(C(=O)NC(C)c3ccccc3)no2)c1 (stereo not given),–,–,?,–,·,–
Cc1cc(SCC(=O)N/N=C/c2ccc(O)cc2O)c(C)cc1Br,-83,?,4.6µM,·,?,·
CC(C)(C)C1CCc2onc(C(=O)Nc3sc4c(c3C(N)=O)CCCC4)c2C1 (stereo not given),–,–,–,–,·,–
COc1ccc(Cn2c(C(=O)O)c(CNC3CCCCC3)c3ccc(C)cc32)cc1,–,·,–,–,·,–
SMILES,HCMV inh,Marburg entry inh,LASV entry inh,VACV Venus inh,HCV inhibitor,VACV mCherry inh
CCOc1ccc(OCc2cccc(C(=O)N3CCOCC3)c2)cc1,–,–,·,·,–,·
Cc1ccc(C)c2sc(NC(=O)c3ccc(S(=O)(=O)N4CCC(C)CC4)cc3)nc12,?,·,–,–,·,–
CCn1c(C)cc(C(=O)COC(=O)c2ccccc2[N+](=O)[O-])c1C,·,?,0.316µM,–,–,–
O=c1c2cccnc2[nH]c(=S)n1CCCN1CCN(c2ccc(F)cc2)CC1,–,4.6µM,5.8µM,·,–,·
COc1cc2ccccc2cc1C(=O)NC(=S)Nc1nnn(C)n1,–,–,–,–,–,–
COc1ccc(NC(=O)N2CC(=O)N3[C@H](CO)[C@@H](c4ccc(Br)cc4)[C@@H]3C2)cc1,–,·,·,·,·,·
O=C(CCC1N=C2c3ccccc3N=C(SCc3cccc(F)c3)N2C1=O)NCc1ccc(F)cc1 (stereo not given),–,·,–,?,·,?
O=C(Nc1ccc(N2CCN(C(=O)c3ccccc3)CC2)cc1)c1ccc2c(c1)OCO2,–,–,–,·,22µM,·
Cc1ccc(S(=O)(=O)CCC(O)c2ccc(Cl)cc2)cc1 (stereo not given),-102.5,·,·,·,–,·
CCCN(CCC)CCNC(=O)C1CCCN(S(=O)(=O)c2cccc3nsnc23)C1 (stereo not given),–,–,–,–,·,–
CC(=O)CSc1nc2c(c(=O)[nH]c(=O)n2C)n1Cc1cccc(Br)c1,–,–,–,?,13µM,–
Cn1nc([N+](=O)[O-])c(C(C#N)c2nc3ccccc3n2C)c(Cl)c1=O (stereo not given),-76,–,–,–,–,–
O=C(NC1CC(=O)N(c2cccc(F)c2)C1)C1CC1 (stereo not given),–,·,–,–,·,–
NC(CSC1(c2ccc(F)cc2)c2ccccc2-c2ccccc21)C(=O)O (stereo not given),-68,·,·,–,·,–
Cc1ccc(C2c3[nH]c4ccccc4c3CCN2C(=O)CSc2ccccc2)cc1 (stereo not given),–,·,10µM,–,·,–
COc1ccc(S(=O)(=O)n2nc(-c3ccc(Cl)cc3)cc2N)cc1OC,?,·,·,–,?,–
CCc1ccccc1Nc1nc2cc(Cl)c(Cl)cc2nc1-n1nc(C)cc1C,–,–,–,–,·,–
CCCCN(CCCC)C(=O)c1cn(CC)c2cc(N3CCN(C)CC3)c(F)cc2c1=O,-66,?,–,–,–,–
Cc1ccc2c(c1)C(c1ccccc1)N(C(=O)c1ccc(S(=O)(=O)N3CCCC3)cc1)CC(=O)N2 (stereo not given),–,–,–,–,·,–
O=C(O)CCC(=O)NC(c1ccccc1)c1ccccc1,–,?,–,–,–,–
CN(C)c1ccc(Sc2ccc3nc(N)nc(N)c3c2)cc1,-92,·,·,5µM,·,4.5µM
COc1ccc(-c2cc(-c3ccccc3)nc(NN)n2)cc1OC,–,?,?,–,?,?
Cc1ccc(S(=O)(=O)NCCc2sc3nc(-c4ccccc4)nn3c2C)cc1C,?,·,–,?,·,–
COCC(=O)Nc1cc(C(=O)NC2CCCc3ccccc32)c2c(c1)nc(-c1ccncc1)n2C (stereo not given),·,·,·,–,·,–
CC[N+]1(CC(=O)c2ccc(OC)cc2)CCCCC1,·,·,·,–,·,–
O=C(CCSc1nc2ccccc2s1)N/N=C/c1c(O)ccc2ccccc12,-99,?,?,·,3.2µM,·
Fc1cccc(F)c1-n1c(CN2CCCCC2)csc1=S,-68.0,6.31µM,–,–,?,–
CCOC(=O)N1CCN(C(=O)c2ccccc2NC(C)=O)CC1,–,–,–,–,–,–

# Compound activity as filed in PubChem BioAssay.
